TDP1 block: TDP1 (human) enzyme inhibition | Q9NUW8 | recombinant TDP1, AlphaScreen DNA substrate cleavage | Potency, µM (top dose mostly 130 µM), without a hit: top-dose activity change, negative = inhibition, actives largely listed as inhibitors | 350,000 tested, 0.28% active | AID 485290; also: % is scaled to controls: 0 for no effect and ±100 for the full control effect; nearly all actives have a fitted effect of over 40% in size
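Here, a 5' biotin and 3' phosphotyrosine-FITC DNA oligonucleotide reports Tdp1 activity: intact substrate bridges AlphaScreen beads, while cleavage leaves a 3' phosphate and drops signal. All incubations at room temperature.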
TDP1 cell CPT: growth inhibition of DT40 Tdp1-/-;hTDP1 cells with camptothecin (screen for TDP1 inhibitors). AID 686979. 420,000 tested, 12% active. Potency, µM (titrated, usually from 46.2 µM), inactives show at the top dose activity change, negative = growth inhibition, most hits filed as inhibitors. chicken DT40 Tdp1-/-;hTDP1 cells + 20 nM CPT, ATP luminescence, 48 h; also: % is scaled to controls: 0 for no effect and ±100 for the full control effect; nearly all actives have a fitted effect of over 55% in size
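Chicken DT40 Tdp1-/- cells complemented with human TDP1, 400 cells/well, exposed to compounds plus 20 nM camptothecin for at least 48 h at 37 C; viability read as ATP content by CellTiter-Glo luminescence.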
ClpP mod: qHTS Assay for Activators of ClpP | purified B. subtilis ClpP, FRET peptide cleavage, 20 min | Potency, µM (highest dose often 57.5 µM), for inactives: at the top dose activity change, negative = active | 340,000 tested, 1.9% active | AID 651965, 2013; active = well fitted falling curve with a large enough effect; inconclusive = small, poorly fitted or top-dose-only effect; inactive = no such curve, though single readings can be large or run the other way; also: the source files actives as falling curves though it sought activators and does not explain the sign; nearly all actives have a fitted effect of over 65% in size
Target sequence (P80244 whole entry, looked up): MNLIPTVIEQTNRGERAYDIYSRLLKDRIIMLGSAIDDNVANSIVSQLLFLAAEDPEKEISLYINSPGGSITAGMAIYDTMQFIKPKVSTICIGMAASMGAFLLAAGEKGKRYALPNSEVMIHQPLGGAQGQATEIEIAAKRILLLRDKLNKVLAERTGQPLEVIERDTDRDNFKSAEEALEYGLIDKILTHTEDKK
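FRET quenching reversal measured ClpP activation: 10 microg/mL B. subtilis ClpP at pH 8 with the FRET-FV decapeptide, read at 430 nm after 320 nm excitation. The 20-min minus 0-min signal was scaled between DMSO/no-enzyme wells and ADEP (5.8 microM final).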
TDP1 cell noCPT: qHTS for Inhibitors of human tyrosyl-DNA phosphodiesterase 1 (TDP1): qHTS in cells in absence of CPT | DT40 Tdp1-/- hTDP1 cells, no CPT, ATP luminescence, 48 h | Potency, µM (doses to about 46.2 µM), inactives show at the highest dose activity change, negative = growth inhibition, actives largely listed as inhibitors | 420,000 tested, 15% active | AID 686978, 2013; also: % is scaled to controls: 0 for no effect and ±100 for the full control effect; nearly all actives have a fitted effect of over 55% in size
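Compound effects on proliferation are scored in DT40 Tdp1-/-;hTDP1 cells in the absence of CPT. ATP levels (CellTiter-Glo luminescence) are recorded after a ≥48 hr, 37 °C incubation.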
Starred values were filed as active, the others as inactive; ? = inconclusive; . = no result shown; [ ] = dose if it differs, or a comment. In the library only some 17% were active in any assay of this set; here they are far more common. Unless noted, calls follow the shape of the dose curve; as a rule, active = well fitted curve in the direction sought with a large enough effect; inconclusive = small, poorly fitted or top-dose-only effect, or another doubt; inactive = no such curve, though single readings can be large; an effect the other way counts as inactive or inconclusive. Potency is read from the fitted curve at half-maximal effect.

SMILES | TDP1 block | TDP1 cell CPT | ClpP mod | TDP1 cell noCPT
Cc1ccc(-n2nc3c(=O)n(CCCC(=O)NCc4ccccc4F)nc(C)c3c2C)cc1 | 5% | ? | -3% | ?
COc1ccc(C2C=C(c3ccccc3)Nc3nc(NC(=O)/C=C/c4ccccc4)nn32)cc1 (stereo not given) | 6% | 9.2µM* | -13% | 7.3µM*
CCOc1cccc2cc(C(=O)NCc3ccc(C)cc3)c(=N)oc12 | 4% | ? | 0% | 4.1µM*
O=C(Nc1ccccc1)C1=C[C@@H](c2ccc(C(F)(F)F)cc2)C[C@@H](OCc2ccc(CO)cc2)O1 | 3% | 23µM* | 1% | 18µM*
COc1cccc(CNC(=O)c2nnn(CC(=O)Nc3ccc(Br)cc3)c2N)c1 | -6% | 10µM* | 0% | 5.2µM*
Cc1cc(C)cc(S(=O)(=O)c2cn(C)c3cc(N4CCN(C)CC4)c(F)cc3c2=O)c1 | 3% | ? | -12% | ?
CCOP(=O)(OCC)C(C)(C)NC(=O)Nc1ccc(Cl)c(Cl)c1 | 3% | -18% | -2% | ?
CC1=CC(C)(C)NC(=S)N1c1ccccc1C | 5% | ? | -1% | 26µM*
C[C@@]12CCC3[C@@](CCC4[C@@]3(C)CCC[C@@]4(C)C(=O)NCc3ccccc3)(CC1=O)C2 (stereo not given in full) | -3% | ? | -1% | 18µM*
COc1ccc(OC)c(-c2nc3c(C#N)c[nH]n3c2NC2CCCCC2)c1 | 3% | ? | -12% | ?
COc1cc2cc(C(=O)NC(C)c3cccc4ccccc34)c(N)nc2cc1OC (stereo not given) | . | 26µM* | 5% | 16µM*
CCN(CC)c1nc2c(c(=O)n(C)c(=O)n2C)n1CCCc1ccccc1 | . | 21µM* | 2% | 23µM*
COc1ccccc1NC(=O)Cn1c(=O)n(-c2cccc(Cl)c2)c(=O)c2c1c1cc(C)ccc1n2C | 6% | -8% | 4% | -6%
Cc1cc(=O)c(C(=O)c2ccccc2)c(C)o1 | . | -3% | . | -10%
Cc1ccc(-n2ncc(C(=O)NCc3ccccn3)c2C2CCN(C(=O)OC(C)(C)C)CC2)cc1C | 3% | ? | -2% | 18µM*
COc1cc(OC)cc(N(C(=O)c2snc(C(N)=O)c2N)C(C(=O)NCC2CCCO2)c2ccc(C)o2)c1 (stereo not given) | 8% | . | . | .
COc1ccc(NC(C)=O)cc1S(=O)(=O)Nc1ccccc1C(=O)NCCc1ccccc1 | . | -9% | . | 1%
Cc1ccc(-c2ccc(/C=C/C(=O)c3ccccc3)o2)cc1 | 5% | ? | 3% | 23µM*
C=C(C)COc1ccc(-c2n[nH]c(C)c2Oc2ccccc2OC)c(O)c1 | 7% | 15µM* | -6% | ?
Cc1ccc(C(=O)N2CCCC(CCC(=O)N3CCN(c4ccccn4)CC3)C2)cc1 (stereo not given) | 10% | ? | 3% | ?
COc1ccc(CN(C)C(=O)CCN=C2NS(=O)(=O)c3ccccc32)c(OC)c1 | 0% | -20% | 0% | -3%
COc1ccccc1C(=O)NC(C)c1cccc2ccccc12 (stereo not given) | 5%[0.0935 µM] | 8.2µM* | . | 3.7µM*
c1ccc(COC2CCCN(Cc3nc(-c4cnccn4)no3)C2)nc1 (stereo not given) | 0% | -3% | -1% | 17%
Cc1nn(-c2ccccc2)c(-n2cccc2)c1C(=O)NCc1ccccc1Cl | 3% | 21µM* | -1% | 26µM*
OC(COCC(F)(F)C(F)(F)C(F)(F)C(F)F)Cn1c2ccc(Cl)cc2c2cc(Cl)ccc21 (stereo not given) | -5% | 3.7µM* | -6% | 2.6µM*
SMILES | TDP1 block | TDP1 cell CPT | ClpP mod | TDP1 cell noCPT
CCN1C(=O)C(c2ccc(O)cc2)(c2ccc(O)cc2)c2ccccc21 | 5% | 2% | . | -1%
CCOC(=O)C1=NNC(C(=O)c2ccc(C)cc2)C1c1ccc(OC)cc1 (stereo not given) | 2% | ? | 0% | ?
O=C(NCCOc1ccccc1)C1C(=O)Nc2ccccc2C(=O)N1C1CCCCC1 (stereo not given) | . | 3% | -2% | -6%
CN(C)c1ccc(CC(=O)N2CCCCC2c2cc(C(=O)Nc3ccccc3)no2)cc1 (stereo not given) | . | 21µM* | -4% | 26µM*
Cc1ccc2nc(CSc3nnc4ccccn34)cc(=O)n2c1 | 5% | 2% | . | 7%
COc1ccc(S(=O)(=O)n2ccnc2)cc1C(C)(C)C | 7% | -4% | -3% | -7%
O=c1[nH]c(CN2CCN(c3ccc(O)cc3)CC2)nc2scc(-c3ccc(Cl)cc3)c12 | 1% | 3.7µM* | 1% | 4.6µM*
CCn1nnnc1SCC(=O)N(C1CCCCC1)C1CCCCC1 | 0% | 10µM* | 2% | 11µM*
Cc1ccc(NC(=O)c2ccccc2)cc1OC(=O)c1ccccc1 | 1% | -6% | -5% | -21%
COc1ccc(-c2cc(C(=O)NCCc3ccc(OC)c(OC)c3)c3c(-c4ccc(F)cc4)[nH]nc3n2)cc1 | 0% | -10% | -9% | -4%
COc1ccc(C(=O)NC2CC2)cc1OC1CCN(Cc2ccc(F)cc2Cl)CC1 | . | ? | -2% | 18µM*
O=C1NC[C@@H](CCCCN2CCN(CCc3ccc(O)cc3)C(=O)C2=O)N(CCc2ccc(O)cc2)C1=O | . | -1% | 0% | -14%
Cc1ccc(COC(=O)c2cc(S(=O)(=O)N3CCOCC3)ccc2C)cc1 | -8%[56.1 µM] | ? | -1% | ?
CCc1ccccc1NC(=O)CNC(=O)c1ccc(OCc2cn3ccccc3n2)cc1 | 28µM* | ? | . | -21%
CCCCCCCCCC1NC(C(=O)O)Cc2c1[nH]c1ccccc21 (stereo not given) | . | -5% | -5% | -28%
Cn1c2ccc(F)cc2c2ncn(Cc3ccco3)c(=O)c21 | -1% | -14% | 25µM* | -28%
C[C@@H]1CC2OC(=O)[C@@]3(C)C(=O)CC[C@@](C)(C23)[C@@]1(O)CCc1ccoc1 (stereo not given in full) | . | 0% | . | 1%
O=c1cc(-c2ccccc2[N+](=O)[O-])oc2ccccc12 | -4% | 16µM* | . | 23µM*
COc1ccccc1C/C(N)=N/OC(=O)c1ccco1 | 7% | 21µM* | -2% | -2%
CCOc1ccc2c(c1)C(N(CCN1CCOCC1)C(=O)Nc1ccccc1)CC(C)(C)O2 (stereo not given) | 0% | -25% | 1% | 0%
CCOC(=O)C1CCCN(C(=O)c2cc3ccccc3oc2=O)C1 (stereo not given) | 3% | -4% | 0% | -2%
COc1ccccc1C(C(=O)c1ccccc1)c1ccc2ccccc2c1 (stereo not given) | . | ? | -5% | 16µM*
COc1ccc([C@H]2CC(=O)C=C(c3ccc(OC)c(OC)c3)C2)cc1 | -10% | 12µM* | -1% | ?
CC1=C(C(=O)Nc2ccccc2)C(c2cccnc2)n2nc(SCc3ccccc3Cl)nc2N1 (stereo not given) | 6% | -16% | 0% | -8%
